The test system of this assay is VDR:RXRa (NR concentration 270 nM, RXRa partner concentration 90 nM). Kind of assay: PBM binding z-score (relative to random genomic background probes); higher = stronger binding; sequences stand for … in GC…GCGATTGACAGCGTAGAATGAAGG
How it is done:
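Protein-binding microarray (Agilent 4x180K custom design, double-stranded 60-nt probes: 5' GC cap, 34-nt variable region, 24-nt constant primer region; full probe sequence given). Purified or IVT nuclear receptor:RXRα heterodimers (3:1 NR:RXRα, mostly 270:90 nM) or homodimers were incubated for 1 h in PBS with 2% milk and no ligand, then detected with Alexa488 antibodies. Fluorescence from o1-orientation probes (~5 replicates averaged) was converted to z-scores against 500 random hg19 background probes. Variable regions are seed direct-repeat (DR0–DR5) sites, all their single-nucleotide variants and half-site ablations.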
As for TAGCCTAGCTCAGATCGGGCCAGTATACGCTATA, the PBM binding z-score is -0.94.

For the sequence GCATAAAGGTAATACAAGGTGAAAGTCCGATTGT, the PBM binding z-score was found to be 1.05.

As to TCATATAGGTAATACAGGTGAAACTCGGCATCTA, the PBM binding z-score was 1.37.

For AGACTGAGGTTACCAAAGATCAGGGAAACGCTTG, the PBM binding z-score was 1.13.

The sequence GCTAGCAGGCCATTTCGGTCACTCAATGACGGGC yielded a PBM binding z-score of -0.644.

In turn, CCTCGGAGGACCGAAGGTCAGAGCTGTCCGCTTT gave a PBM binding z-score of 0.565.

As to TCTAGTTGGTCACGGAGGTCTCACACGACGGGTA, the PBM binding z-score amounted to 1.65.

On to ATACCAAGGTGATCGTAAGGTCGTTGATACTAAC, for which the PBM binding z-score was determined as 2.74.

As for ATCTCTAGGTAAAGGTTCAGTGAATCCCGAGGAT, the PBM binding z-score is 1.09.

In turn, CAAACTAGGTCAAAGTCAAAGTCGGTTTGTGCCA returned a PBM binding z-score of 2.38.

TCTATTAGTTGAAGGGCAACCGCCGAGTCCGTTT returned a PBM binding z-score of 0.974.

As to CGAACTAGGTCACGAAAGGTCAAAGTCGAATGAC, the PBM binding z-score came out at 6.89.

TAGCCTAGGTCAGGCGGGCCAGTATAGTGTCGGC showed a PBM binding z-score of 0.804.

In the case of TCTTGTAGATCAATGGTTAAGAAAGCCGAAGCCT, the PBM binding z-score was found to be 0.403.

GCTAGGTGGTCAGTAAAAGGTCACACACCGGTCG displayed a PBM binding z-score of 4.22.

For the sequence CAAACTAGGTCAAGTGGTCAAAGTCCGCTTCCCG, the PBM binding z-score amounted to 2.52.

Turning to TGAATTAGGTTATAAGATCAGGGAACGTTGCAAA, the PBM binding z-score is -0.0623.

Sequence TCTAGATGGTCACGGAGGTCACACACGACGGGTA had a PBM binding z-score of 6.25.

In turn, CAAACTAGGTCAAGAGGTCAACGTCCGCTTCCCG came in with a PBM binding z-score of 5.97.

Turning to TAAACAGGGTCAAAGGCCAGAGTACGAATGTCGA, the PBM binding z-score was found to be 4.92.

On to ATTACAGGGTCACTAGGCCAGAGTAGGTACGAAT, for which the PBM binding z-score stood at 4.19.

The sequence AGAATGAGGTTACCAAAGATCAGGGAAACGCTTG displayed a PBM binding z-score of 1.37.

As for CCTGCTATGTCAATGGTCAGCTAAAGCAGCTCGC, the PBM binding z-score is -0.397.

TCTGCTAGGTCAACGAAGGTCAGCTAATCTGCTA had a PBM binding z-score of 4.97.

GCAGACAGGTGAAACGCCGGTAACTCAGGGTGGC had a PBM binding z-score of -0.708.

Regarding CGAACGAGGGAATGAGTTGATAGCAAATGCCGAT, the PBM binding z-score is -0.28.

Regarding GCTATTTGGTCAGTAAAAGGTCACACACCGGTCG, the PBM binding z-score was 4.32.

For TTACCAAGGTGAAGGTCGATGATCCCTCTGTAGA, the PBM binding z-score was 0.54.

The sequence TAGCCGAGGTCAGATCGGGCCAGTATACGCTATA showed a PBM binding z-score of 4.26.

TCTAGTTGGTCACGGAGATCACACACGACGGGTA displayed a PBM binding z-score of 0.966.

ACTAGCAGGCCAAGTTTTGGTCACTCAAACAAAG registered a PBM binding z-score of -0.348.

Turning to GGAACGAGGGCAAGTTGAGAGCAGAGTTTGATGG, the PBM binding z-score amounted to 0.881.

As for ATCGAAAGGTCGAAGGTAAGTATACCCACCCGAA, the PBM binding z-score turned out to be 2.51.

Turning to GATACAGGGTCAAGGCCAGAGAACGCGTATTGAT, the PBM binding z-score turned out to be 3.99.

As to CCTTACTGGTCACGAGGTTATAGCACGACGAGCG, the PBM binding z-score was 1.86.

In turn, CCAGACAGGTGTGAAGGTAACTCAGCCTCGATTA returned a PBM binding z-score of -0.322.

In the case of ATATGTAGGTTATCGGGTCATTTAGTTTGCGCAT, the PBM binding z-score is 4.24.

Turning to AATACAGTGTCACTAGGCCAGAGTAGGTACGAAT, the PBM binding z-score was -0.0369.

GCTATTAGCTGAAAGGGCAACCGAATGATTCTCG yielded a PBM binding z-score of -0.0457.

In turn, CCTCGGAGGACAGAAGGTCGGAGCTGTCCGCTTT yielded a PBM binding z-score of -0.398.

For the origin of these results see the supplement of paper PMC6555819.
